The list is not random: actives were taken first. Their share in the collection is about 0.32%.
Yp Topo-I inh: Y. pestis Topo-I inhibition via cleavage products; activity, % at 10 µM; AID 504884; Y. pestis Topo-I cleavage product accumulation, plate reader; 360,000 compounds, 0.064% hits; in the data active = activity above about 50%, passing the limit was not always enough
Mtb BioA inh: inhibitors of Mycobacterium tuberculosis BioA enzyme | AID 602481 | purified M. tuberculosis BioA enzyme, plate reader | 360,000 compounds, 0.096% hits | inhibition, % at 9.99 µM; in the data active = inhibition above about 40%
TcdB inh: inhibitors of Clostridioides difficile toxin B glycohydrolase; inhibition, % at 9.99 µM; TcdB glycohydrolase enzymatic assay, plate reader; 350,000 compounds, 0.24% hits; in the data active = inhibition above about 10%
Target sequence (P18177 whole entry, looked up): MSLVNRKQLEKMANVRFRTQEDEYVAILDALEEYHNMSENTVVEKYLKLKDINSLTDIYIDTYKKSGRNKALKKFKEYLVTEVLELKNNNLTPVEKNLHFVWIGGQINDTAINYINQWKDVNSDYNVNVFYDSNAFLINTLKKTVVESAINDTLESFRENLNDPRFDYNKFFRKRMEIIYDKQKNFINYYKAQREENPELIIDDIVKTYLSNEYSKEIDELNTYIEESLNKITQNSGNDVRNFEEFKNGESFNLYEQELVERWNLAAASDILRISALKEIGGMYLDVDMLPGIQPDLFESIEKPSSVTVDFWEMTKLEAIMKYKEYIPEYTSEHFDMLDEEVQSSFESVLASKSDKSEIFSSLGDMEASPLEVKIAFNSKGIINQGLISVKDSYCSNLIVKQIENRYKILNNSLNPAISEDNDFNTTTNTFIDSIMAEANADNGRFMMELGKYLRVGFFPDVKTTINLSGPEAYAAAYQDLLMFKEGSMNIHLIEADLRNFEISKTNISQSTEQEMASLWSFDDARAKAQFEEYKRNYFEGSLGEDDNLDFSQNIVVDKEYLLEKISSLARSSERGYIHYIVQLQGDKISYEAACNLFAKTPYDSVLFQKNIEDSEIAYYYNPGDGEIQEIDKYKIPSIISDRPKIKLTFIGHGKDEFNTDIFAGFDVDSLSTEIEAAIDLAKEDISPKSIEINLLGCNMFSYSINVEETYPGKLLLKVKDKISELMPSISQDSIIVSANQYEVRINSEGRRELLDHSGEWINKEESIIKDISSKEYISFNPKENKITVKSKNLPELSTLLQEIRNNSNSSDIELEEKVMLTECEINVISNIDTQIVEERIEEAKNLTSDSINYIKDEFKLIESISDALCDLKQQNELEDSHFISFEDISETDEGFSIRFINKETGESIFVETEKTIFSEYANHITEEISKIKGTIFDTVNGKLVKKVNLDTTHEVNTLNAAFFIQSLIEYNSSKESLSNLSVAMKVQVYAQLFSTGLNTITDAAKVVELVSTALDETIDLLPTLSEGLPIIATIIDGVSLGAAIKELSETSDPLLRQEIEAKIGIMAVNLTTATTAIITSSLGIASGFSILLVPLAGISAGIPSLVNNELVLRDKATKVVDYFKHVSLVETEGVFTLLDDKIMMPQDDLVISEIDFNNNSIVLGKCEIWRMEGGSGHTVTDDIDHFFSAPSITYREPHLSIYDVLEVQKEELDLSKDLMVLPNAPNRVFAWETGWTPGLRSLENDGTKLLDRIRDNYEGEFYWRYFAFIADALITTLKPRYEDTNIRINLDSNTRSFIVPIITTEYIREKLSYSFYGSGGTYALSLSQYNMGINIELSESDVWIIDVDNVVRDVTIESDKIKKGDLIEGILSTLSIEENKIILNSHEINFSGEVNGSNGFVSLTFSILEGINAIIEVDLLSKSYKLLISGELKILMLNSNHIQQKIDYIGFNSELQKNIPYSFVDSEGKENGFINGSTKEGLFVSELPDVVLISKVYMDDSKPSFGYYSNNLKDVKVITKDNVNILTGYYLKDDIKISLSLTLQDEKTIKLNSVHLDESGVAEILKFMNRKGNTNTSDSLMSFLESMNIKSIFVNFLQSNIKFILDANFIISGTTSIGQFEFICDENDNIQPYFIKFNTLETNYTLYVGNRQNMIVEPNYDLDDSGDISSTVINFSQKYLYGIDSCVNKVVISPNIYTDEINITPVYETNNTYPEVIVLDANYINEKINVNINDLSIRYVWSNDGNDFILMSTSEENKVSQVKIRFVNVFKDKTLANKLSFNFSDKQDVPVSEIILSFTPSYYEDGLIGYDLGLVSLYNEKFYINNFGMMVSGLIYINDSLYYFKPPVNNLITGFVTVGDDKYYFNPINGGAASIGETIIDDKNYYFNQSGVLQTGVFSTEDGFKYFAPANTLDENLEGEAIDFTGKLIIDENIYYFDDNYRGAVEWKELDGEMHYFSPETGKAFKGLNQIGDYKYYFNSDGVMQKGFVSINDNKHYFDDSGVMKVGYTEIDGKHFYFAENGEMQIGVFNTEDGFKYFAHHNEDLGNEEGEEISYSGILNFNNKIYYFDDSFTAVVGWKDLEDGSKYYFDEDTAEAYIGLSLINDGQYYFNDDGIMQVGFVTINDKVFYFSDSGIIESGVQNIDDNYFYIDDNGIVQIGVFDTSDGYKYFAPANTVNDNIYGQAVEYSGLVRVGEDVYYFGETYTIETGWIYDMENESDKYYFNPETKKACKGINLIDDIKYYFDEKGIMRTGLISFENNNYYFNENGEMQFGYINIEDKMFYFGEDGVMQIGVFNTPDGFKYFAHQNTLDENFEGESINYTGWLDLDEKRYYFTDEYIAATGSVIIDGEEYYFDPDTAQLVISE
* hit, by the source's call.

Screening COc1ccccc1NC(=O)N(C)C[C@H]1OCc2ccccc2-c2ccccc2C(=O)N([C@H](C)CO)C[C@H]1C returned Mtb BioA inh -4.
For O=C(C[C@@H]1CC[C@H]2[C@@H](COC[C@@H](O)CN2S(=O)(=O)c2ccc(F)cc2)O1)NCc1ccc(Cl)c(Cl)c1 the results were Mtb BioA inh 3 and TcdB inh 0.
CNC[C@@H]1Oc2ccc(NC(=O)Nc3c(C)noc3C)cc2C(=O)N([C@@H](C)CO)C[C@H]1C was read as Mtb BioA inh -1 and TcdB inh 1.
C[C@H](CO)N1C[C@H](C)[C@H](CN(C)S(C)(=O)=O)Oc2c(NS(C)(=O)=O)cccc2C1=O was read as Mtb BioA inh -5 and TcdB inh -1.
O=c1[nH]c(-c2ccc(Cl)cc2)cs1 was read as Yp Topo-I inh 7 and TcdB inh 1.
O=C1OCC/C1=C\c1ccc(O)cc1 was read as Yp Topo-I inh 0, Mtb BioA inh 0 and TcdB inh 21*.
Cc1nc2ccccn2c1-c1ccnn1S(=O)(=O)c1ccc(F)cc1 was read as Yp Topo-I inh 19, Mtb BioA inh -1 and TcdB inh 15*.
For O=C(N[C@@H](Cc1c[nH]c2ccccc12)C(=O)O)C1CCN(S(=O)(=O)c2ccc(Cl)cc2)CC1 the results were Yp Topo-I inh 9, Mtb BioA inh 2 and TcdB inh 1.
C[C@@H]1CN([C@@H](C)CO)C(=O)c2cccc(NC(=O)Nc3ccc4c(c3)OCO4)c2O[C@@H]1CN(C)C was read as Mtb BioA inh -1 and TcdB inh 0.
Screening CCCC(=O)Nc1ccc2c(c1)C(=O)N(C)[C@@H]1CC[C@H](CC(=O)NCC3CC3)O[C@@H]1CO2 returned Mtb BioA inh -2 and TcdB inh 0.
COc1ccc(Nc2c(-c3ccc(C)cc3)nc3cnccn23)cc1 was read as Yp Topo-I inh 26 and TcdB inh 2.
`COc1ccc(NS(=O)(=O)c2cc(N=Nc3c(O)[nH]c(=O)[nH]c3=O)ccc2Cl)cc1` gave Yp Topo-I inh 2, Mtb BioA inh 1 and TcdB inh 11*.
Screening CCc1ccc(NC(=O)C2=CC(c3ccc(OC)cc3)=NS(=O)(=O)N2C)cc1 returned Yp Topo-I inh 1, Mtb BioA inh 1 and TcdB inh 76*.
O=C(c1ccc2c(c1)N(Cc1ccccc1F)C(=O)c1ccccc1S2)N1CCOCC1 was read as TcdB inh 10*.
O=[N+]([O-])c1ccc(/C=C/c2ccc3cccc(O)c3n2)cc1 was read as Yp Topo-I inh -2, Mtb BioA inh -5 and TcdB inh -1.
Screening Cc1nn(Cc2ccccc2)c(Cl)c1/C=N/NC(=O)c1cccnc1 returned Yp Topo-I inh 7, Mtb BioA inh 104* and TcdB inh 1.
For C[C@H](CO)N1C[C@H](C)[C@@H](CN(C)CC2CC2)Oc2c(NS(=O)(=O)c3cccs3)cccc2C1=O the results were Mtb BioA inh 2 and TcdB inh 0.
COc1ccc2c3c([nH]c2c1)[C@H](CO)N(C(=O)NC(C)C)CC31CCN(C(=O)c2cccnc2)CC1 was read as TcdB inh 0.
Screening CNC(=O)C[C@@H]1CC[C@H]2[C@H](COc3ccc(NS(=O)(=O)c4ccccc4C)cc3C(=O)N2C)O1 returned Mtb BioA inh 1 and TcdB inh 11*.
`O=C(C[C@H]1C[C@@H]2c3cc(NC(=O)c4ccc5c(c4)OCO5)ccc3O[C@@H]2[C@@H](CO)O1)NCc1cccc(F)c1` gave Mtb BioA inh 5 and TcdB inh 20*.
O=C(N/N=C/c1cccc(OC2CSC2)c1)c1ccccc1O was read as Yp Topo-I inh 1 and Mtb BioA inh -1.
`O=C(COC(=O)c1cc(=O)[nH]c2ccccc12)c1ccccc1` gave Yp Topo-I inh 6, Mtb BioA inh -1 and TcdB inh 1.
CCCS(=O)(=O)NC(=O)C1(C)CCN(C(=O)c2cccc3ccccc23)C1 (stereo not drawn) was read as Yp Topo-I inh 4, Mtb BioA inh 0 and TcdB inh 2.
Screening C[C@H](CO)N1C[C@H](C)[C@@H](CN(C)S(C)(=O)=O)Oc2ncc(C#Cc3cccnc3)cc2C1=O returned Mtb BioA inh 23 and TcdB inh 0.
COC(=O)c1ccc(C23CC4(C2)[C@H](CN(Cc2ccc(C(F)(F)F)cc2)[C@@H]4c2ccccc2)C3c2ccc(Cl)nc2)cc1 (stereo partly drawn) was read as TcdB inh 12*.
`O=C(NCc1nnc2c(C(F)(F)F)cc(Cl)cn12)c1cccnc1` gave Yp Topo-I inh -1, Mtb BioA inh 8 and TcdB inh 12*.
`COc1ccc2c3c([nH]c2c1)C(C)=NCC3` gave Yp Topo-I inh -6, Mtb BioA inh 18 and TcdB inh 1.
Screening Cc1cc(/C=C(\C#N)C(=O)N2CCCCC2)cc(C)c1O returned Yp Topo-I inh 9, Mtb BioA inh 0 and TcdB inh 12*.
CC(=O)N/C(=C\c1ccccc1)C(=O)Nc1ccc(O)cc1 was read as Yp Topo-I inh -4 and TcdB inh 13*.
Screening COC(=O)C1=C(c2ccc(F)cc2OCc2ccccc2)C[C@@H]2CC[C@H]1N2C(=O)NC(C)C returned Yp Topo-I inh 13, Mtb BioA inh -1 and TcdB inh 2.
For C[C@H](CO)N1C[C@H](C)[C@H](CN(C)CC2CCCCC2)Oc2ccc(NS(C)(=O)=O)cc2C1=O the results were Mtb BioA inh 1 and TcdB inh 0.
Screening O=C(CSc1nnc(-c2ccncc2)o1)N1CCCCCC1 returned Yp Topo-I inh 1 and TcdB inh 18*.
CCC(=O)Nc1ccc2c(c1)OC[C@@H](C)N(C(=O)c1ccc(F)cc1)C[C@H](C)[C@@H](OC)CN(C)C2=O was read as Mtb BioA inh 1 and TcdB inh 0.
`CNC(=O)C[C@@H]1CC[C@H]2[C@@H](COc3ccc(NS(=O)(=O)c4ccccc4C)cc3C(=O)N2C)O1` gave Mtb BioA inh 0 and TcdB inh 8.
`CCc1ccc(Nc2n[n+](-c3ccccc3)c(-c3ccc(OC)c(Br)c3)s2)cc1` gave Yp Topo-I inh -9, Mtb BioA inh 1 and TcdB inh 11*.
For COc1cccc(-c2cnc3c(c2)C(=O)N([C@@H](C)CO)C[C@@H](C)[C@@H](CN(C)Cc2ccc(F)cc2)O3)c1 the results were Mtb BioA inh 3 and TcdB inh -1.
`Cc1cccc(C(=O)N(Cc2nc3ccccc3c(=O)[nH]2)C2CCCC2)c1` gave Yp Topo-I inh 23 and TcdB inh 0.
Screening O=C(O)CN1C(=O)/C(=C\c2cc(Br)ccc2OCc2ccccc2Cl)SC1=S returned Yp Topo-I inh -6, Mtb BioA inh 4 and TcdB inh -2.
CC(C)NC(=O)N(C)C[C@H]1Oc2cc(C#CC(C)(C)O)ccc2S(=O)(=O)N([C@H](C)CO)C[C@H]1C was read as Mtb BioA inh -3 and TcdB inh 1.
For C[C@H](CO)N1C[C@H](C)[C@@H](CN(C)C(=O)C2CCCCC2)Oc2ncc(C#CC(C)(C)O)cc2C1=O the results were Mtb BioA inh 1.
For O=C(NCCN1CCOCC1)c1ccc2c(c1)N(Cc1ccccc1F)C(=O)c1ccccc1S2 the results were Yp Topo-I inh 17, Mtb BioA inh 0 and TcdB inh 2.
For O=C(NCc1ccccc1)[C@@H]1[C@@H](CO)[C@@H]2Cn3c(ccc(-c4cccc(F)c4)c3=O)[C@H]1N2 the results were Mtb BioA inh 5 and TcdB inh 1.
Nc1ccc2nc(-c3cccs3)[nH]c2c1 was read as Yp Topo-I inh -18, Mtb BioA inh -1 and TcdB inh 13*.
Screening CN1C(=O)c2cc(NC(=O)Nc3ccccc3F)ccc2OC[C@H]2O[C@@H](CC(=O)NCc3ccc(-c4ccccc4)cc3)CC[C@H]21 returned Mtb BioA inh -2 and TcdB inh 0.

Screens: PubChem, Broad Institute
